HT1080 IDH1KD tx: toxicity to HT-1080 IDH1 knockdown cells (counter line) | Potency, µM (titrated, usually from 46.1 µM), hits mostly cytotoxic | HT-1080 IDH1 knockdown viability, ATP luminescence, 48 h | hit rate 2% among 360,000
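HT-1080-IDH1KD cells (IDH1 knocked down), 750/well in RPMI with 5% FBS, treated with compound 48 h at 37 degrees C. Viability by CellTiter-Glo luminescence, normalised to DMSO and no-cell wells; concentration-response curves classed.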
KB-V1 cytotox: KB-V1 MDR subline cytotoxicity | Potency, µM (series often up to 46.1 µM), actives largely listed as cytotoxic | hit rate 3.4% among 400,000 | KB-V1 MDR cells viability, CellTiter-Glo, 72 h; note: nearly all actives have a fitted effect of over 60% in size
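KB-V1 cells (P-gp-expressing MDR subline of KB-3-1) in phenol-red-free DMEM with 10% FBS were exposed to library compounds over a concentration series for 72 h at 37 degrees C. Viability read by CellTiter-Glo luminescence; concentration-effect curves fitted after normalization.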
KB-3-1 tox: KB-3-1 parental cell cytotoxicity | hit rate 1.4% among 400,000 | Potency, µM (titrated, usually from 46.1 µM), usual class: cytotoxic | KB-3-1 viability, CellTiter-Glo ATP luminescence, 72 h; note: nearly all actives have a fitted effect of over 60% in size
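Luminescent ATP read-out (CellTiter-Glo) measures survival of drug-naive KB-3-1 cells after 72 h compound exposure at 37 °C. Titration series was screened from lowest to highest concentration, with DMSO vehicle plates as background controls.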
HT1080-NT tox: kills 2HG-producing HT-1080-NT fibrosarcoma cells | Potency, µM (series often up to 46.1 µM), hits mostly cytotoxic | hit rate 1.6% among 360,000 | HT-1080-NT fibrosarcoma viability, CellTiter-Glo ATP luminescence, 48 h;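 note: NT is the 2HG producing partner of a matched IDH1 knockdown line; nearly all actives have a fitted effect of over 55% in size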
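750 cells/well, RPMI + 5% FBS; 2 h settle, compound pin-transfer, 48 h at 37 degrees C. CellTiter-Glo 10 min RT, luminescence. Normalized to DMSO and media-only wells.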
SW480 rerep: DNA re-replication induction in SW480 cells. SW480 DNA re-replication, Hoechst DNA content imaging, 48 h. Potency, µM (top dose mostly 46.1 µM), actives largely listed as activators. hit rate 1.8% among 340,000. AID 624297; note: nearly all actives have a fitted effect of over 55% in size
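Readout is total intensity of Hoechst-stained nuclei, excited at 405 nm and collected at 500-530 nm. Compound treatment lasted 48 hr at 37 C in 5% CO2 before staining.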
MCF10A rerep: induces DNA re-replication in MCF 10a normal breast cells; MCF 10A DNA re-replication, Hoechst nuclear intensity, 48 h; Potency, µM (top dose mostly 46.1 µM), hits mostly activators; hit rate 2.9% among 350,000; note: nearly all actives have a fitted effect of over 50% in size
Hits are given with their value; [ ] = dose if it differs, or a comment. Sampled rows, rich in hits. Any-hit rate of the full collection: about 7.9%. Calls come from the whole dose curve; as a rule, active = well fitted curve in the direction sought with a large enough effect; inconclusive = small, poorly fitted or top-dose-only effect, or another doubt; inactive = no such curve, though single readings can be large; an effect the other way counts as inactive or inconclusive.

Screening N#CC1=C(N)Oc2cc(O)ccc2C1c1ccccc1 (configuration not stated) returned HT1080 IDH1KD tx inconclusive, KB-V1 cytotox 18µM, KB-3-1 tox inconclusive, HT1080-NT tox inconclusive, SW480 rerep inactive and MCF10A rerep inconclusive.
`COc1ccc(-c2noc(CCCCC(=O)N3CCN(c4cc(C)ccc4C)CC3)n2)cc1` gave HT1080 IDH1KD tx inactive, KB-V1 cytotox inconclusive, KB-3-1 tox inconclusive, HT1080-NT tox inactive, SW480 rerep inactive and MCF10A rerep inactive.
COc1nc(-c2ccccc2)ccc1-c1noc(-c2cccnc2)n1 was read as HT1080 IDH1KD tx inactive, KB-V1 cytotox inactive, KB-3-1 tox inactive, HT1080-NT tox inactive[9.24 µM], SW480 rerep inactive and MCF10A rerep inactive.
For O=C(C(=O)N(Cc1ccccc1)Cc1ccccc1)c1c(-c2ccccc2)[nH]c2ccccc12 the results were HT1080 IDH1KD tx inconclusive, KB-V1 cytotox inactive, KB-3-1 tox inactive, HT1080-NT tox inconclusive, SW480 rerep 18.4µM and MCF10A rerep inactive.
N#Cc1c(SC(C(=O)O)c2ccccc2)nc2c(c1-c1cccs1)CCCC2 (configuration not stated) was read as HT1080 IDH1KD tx inactive, KB-V1 cytotox inactive, KB-3-1 tox inactive, HT1080-NT tox inactive, SW480 rerep inactive and MCF10A rerep inactive.
For COc1ccc(OC)c(CCNC(=O)C(C)n2nc(C)c3c(C)n(-c4ccc(C)cc4)nc3c2=O)c1 (configuration not stated) the results were HT1080 IDH1KD tx 21µM, KB-V1 cytotox inactive, KB-3-1 tox inconclusive, HT1080-NT tox inactive, SW480 rerep inactive and MCF10A rerep inactive.
`Cc1ccn2cc(-c3ccc(C)c(NS(=O)(=O)c4ccc(Cl)cc4)c3)nc2c1` gave KB-V1 cytotox inactive and KB-3-1 tox inactive.
For COc1cccc(CSc2nc3ccccc3c3nc(CCn4c(C)nc5ccccc54)nn23)c1 the results were KB-V1 cytotox inconclusive and KB-3-1 tox inactive.
`COc1ccc(Cl)cc1Nc1nc(NCCO)nc(N2CCCC2)n1` gave HT1080 IDH1KD tx inconclusive, KB-V1 cytotox inactive, KB-3-1 tox inactive, HT1080-NT tox inconclusive, SW480 rerep inactive and MCF10A rerep inactive.
For Oc1ccccc1-n1c(-c2ccccc2)ccc1-c1ccccc1 the results were HT1080 IDH1KD tx inconclusive, KB-V1 cytotox inactive, KB-3-1 tox inactive, HT1080-NT tox inconclusive, SW480 rerep inactive and MCF10A rerep 21µM.
CC(=O)Nc1ccc(C(=O)NNS(=O)(=O)c2ccc(C)cc2)cc1 was read as HT1080 IDH1KD tx inactive, KB-V1 cytotox inactive, KB-3-1 tox inactive, HT1080-NT tox inactive, SW480 rerep 4.1µM and MCF10A rerep inactive.
COC(=O)c1ccc2nc(NC(=O)C(C)(C)C)sc2c1 was read as HT1080 IDH1KD tx inconclusive, KB-V1 cytotox inconclusive, KB-3-1 tox inconclusive, HT1080-NT tox 18µM, SW480 rerep inactive and MCF10A rerep inactive.
`CCC(=O)/C=C1\Sc2ccc(OC)cc2N1CC` gave HT1080 IDH1KD tx inactive, KB-V1 cytotox 14.6µM, KB-3-1 tox inconclusive, HT1080-NT tox inactive, SW480 rerep inactive and MCF10A rerep inactive.
`N#CC1=C(N)Oc2cc(N)ccc2C1c1cccc(Br)c1` (configuration not stated) gave HT1080 IDH1KD tx inconclusive, KB-V1 cytotox inconclusive, KB-3-1 tox 8.2µM, HT1080-NT tox inconclusive, SW480 rerep inconclusive and MCF10A rerep 1.6µM.
C=Cc1ccc(COc2ccc3oc(-c4ccccc4)c(C(=O)OCC)c3c2)cc1 was read as KB-V1 cytotox inactive and KB-3-1 tox inactive.
Screening COc1ccccc1CN(C)C(=O)c1cc(C)nc2ccccc12 returned HT1080 IDH1KD tx inactive, KB-V1 cytotox inconclusive, KB-3-1 tox inconclusive, HT1080-NT tox inactive, SW480 rerep inactive and MCF10A rerep inconclusive.
O=C(O)COc1ccccc1C=NNc1ccc([N+](=O)[O-])cc1S(=O)(=O)Nc1ccc(Cl)cc1 was read as HT1080 IDH1KD tx inactive, KB-V1 cytotox inactive, KB-3-1 tox inactive, HT1080-NT tox inactive, SW480 rerep inactive and MCF10A rerep 2.1µM.
Screening Cc1cccc(C2=NN(c3ccc(Br)cc3)[C@@H](C(=O)N3CCOC3=O)[C@@H]2c2ccc(F)cc2)c1 returned HT1080 IDH1KD tx inactive, KB-V1 cytotox inactive, KB-3-1 tox inactive, HT1080-NT tox inactive, SW480 rerep 9.2µM and MCF10A rerep inconclusive.
For Cc1ccc2nc(SCc3ccccc3)c(C=O)c(=O)n2c1 the results were HT1080 IDH1KD tx inactive, KB-V1 cytotox 8.2µM, KB-3-1 tox inactive, HT1080-NT tox inactive, SW480 rerep inactive and MCF10A rerep inactive.
Screening Cc1ccc(-c2nn(-c3ccccc3)cc2/C=C(\C#N)C(=O)NCc2ccccc2)cc1 returned HT1080 IDH1KD tx inactive, KB-V1 cytotox inactive, KB-3-1 tox inactive, HT1080-NT tox inactive, SW480 rerep inactive and MCF10A rerep inactive.
For CCOc1ccc(-c2noc(CSc3nnc(Cc4ccccc4)n3-c3cccc(C)c3)n2)cc1 the results were KB-V1 cytotox inconclusive and KB-3-1 tox inactive.
For CCOc1ccc(Cn2nnc3c(=O)[nH]c(C4CCN(C(=O)c5ccccc5)CC4)nc32)cc1 the results were KB-V1 cytotox inactive and KB-3-1 tox inactive.
Screening c1ccc(Nc2cccc3c(Nc4ccccc4)cccc23)cc1 returned HT1080 IDH1KD tx inactive, KB-V1 cytotox inactive, KB-3-1 tox inactive, HT1080-NT tox inconclusive, SW480 rerep inconclusive and MCF10A rerep inconclusive.
Screening COC(=O)c1cc(C(=O)c2c(C)cc3ccccn23)cc([N+](=O)[O-])c1 returned HT1080 IDH1KD tx inconclusive, KB-V1 cytotox inactive, KB-3-1 tox inconclusive, HT1080-NT tox 16µM, SW480 rerep inconclusive and MCF10A rerep inconclusive.
For Cn1c(SCc2nc3ccccc3c(=O)[nH]2)nc2ccccc21 the results were HT1080 IDH1KD tx inactive, KB-V1 cytotox inconclusive, KB-3-1 tox inactive, HT1080-NT tox inactive, SW480 rerep inactive and MCF10A rerep inactive.
`COc1ccccc1N(C)S(=O)(=O)c1ccc(C(=O)NCCCN2CCCC2=O)cc1` gave HT1080 IDH1KD tx inactive, KB-V1 cytotox inactive, KB-3-1 tox inactive and HT1080-NT tox inactive.
For CCCCCCCN(C(=O)CCl)c1cccc(C)c1 the results were HT1080 IDH1KD tx inconclusive, KB-V1 cytotox inactive, KB-3-1 tox inactive, HT1080-NT tox inactive, SW480 rerep 2.1µM and MCF10A rerep inconclusive.
For Cc1cc(C)c(S(=O)(=O)ON2C(=O)c3ccccc3C2=O)cc1C the results were HT1080 IDH1KD tx 10µM, KB-V1 cytotox inactive, KB-3-1 tox inactive, HT1080-NT tox inconclusive, SW480 rerep inconclusive and MCF10A rerep 7.3µM.
Screening CC(NC(=O)CSc1nc2ccccc2n1C)c1ccccc1 (configuration not stated) returned HT1080 IDH1KD tx inactive, KB-V1 cytotox inactive, KB-3-1 tox inactive, HT1080-NT tox inactive, SW480 rerep inactive and MCF10A rerep inactive.

From PubChem BioAssay
